Jurkat NFkB inh – inhibitors of the PMA/ionomycin-induced NF-kB reporter in Jurkat cells; PMA/ionomycin-induced NF-kB luciferase reporter, luminescence; inhibition, % at 4 µM; 330,000 compounds, 0.53% hits; in the data active = inhibition above about 50%
Gli-Sufu block – blocks Gli-Sufu signaling in a luciferase reporter | Sufu-KO-LIGHT fibroblasts, Gli luciferase reporter luminescence | inhibition, % at 5 µM | 340,000 compounds, 0.74% hits;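 active = inhibition above about 55%, limit read from the data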;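 note: 0% = DMSO-treated cells and 100% = wells with medium but no cells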
Shn3 inh set2 – inhibitors of Schnurri-3 3'UTR reporter in osteoblasts. Clone20 osteoblast Shn3 3'UTR firefly luciferase, 24 h. inhibition, % at 12.5 µM. 360,000 compounds, 0.52% hits. AID 588674;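 active = mean inhibition of at least 75% with every replicate also reaching 75%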;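 note: 0% = median of neutral control wells and 100% = pilot-screen positive control compound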
697 NFkB inh – lowers PMA/ionomycin-induced NF-kB signal in 697 B cells; 330,000 compounds, 0.33% hits; AID 435022; 697 B-cell NF-kB luciferase reporter, 16 h; inhibition, % at 4 µM; in the data active = inhibition above about 35%
Mdm2-MdmX inh – disrupts the human Mdm2-MdmX interaction. O15151+Q00987. 330,000 compounds, 3% hits. inhibition, % at 8 µM. SaOS-2 split-luciferase Mdm2/MdmX complementation, luminescence;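 active = inhibition of at least 50% at 8 µM in the primary screen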
Target sequence (O15151 whole entry, looked up): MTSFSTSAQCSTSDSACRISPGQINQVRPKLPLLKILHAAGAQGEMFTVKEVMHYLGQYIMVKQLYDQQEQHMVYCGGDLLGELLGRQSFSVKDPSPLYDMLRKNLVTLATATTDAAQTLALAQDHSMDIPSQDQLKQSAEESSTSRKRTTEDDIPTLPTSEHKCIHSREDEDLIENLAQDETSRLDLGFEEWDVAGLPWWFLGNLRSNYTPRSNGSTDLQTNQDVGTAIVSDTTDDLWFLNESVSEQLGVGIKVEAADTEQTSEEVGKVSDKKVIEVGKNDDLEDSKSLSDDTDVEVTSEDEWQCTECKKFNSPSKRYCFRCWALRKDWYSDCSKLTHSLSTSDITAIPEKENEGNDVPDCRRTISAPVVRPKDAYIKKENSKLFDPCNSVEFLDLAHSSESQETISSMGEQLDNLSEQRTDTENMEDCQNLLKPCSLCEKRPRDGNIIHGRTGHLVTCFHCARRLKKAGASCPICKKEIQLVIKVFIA
Target sequence (Q00987 whole entry, looked up): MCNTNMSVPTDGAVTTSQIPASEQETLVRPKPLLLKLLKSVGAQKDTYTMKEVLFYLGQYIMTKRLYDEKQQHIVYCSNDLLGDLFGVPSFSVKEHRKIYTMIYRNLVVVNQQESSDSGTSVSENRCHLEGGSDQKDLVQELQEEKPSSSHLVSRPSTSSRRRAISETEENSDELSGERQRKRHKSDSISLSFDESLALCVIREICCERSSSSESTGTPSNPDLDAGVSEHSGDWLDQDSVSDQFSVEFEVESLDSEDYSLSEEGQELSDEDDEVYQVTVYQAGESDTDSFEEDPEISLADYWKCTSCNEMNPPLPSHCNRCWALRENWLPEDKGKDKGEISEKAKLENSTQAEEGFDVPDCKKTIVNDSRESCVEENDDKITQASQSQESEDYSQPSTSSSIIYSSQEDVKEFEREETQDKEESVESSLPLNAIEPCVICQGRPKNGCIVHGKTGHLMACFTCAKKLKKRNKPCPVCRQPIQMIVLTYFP
697 NFkB conf – lowers PMA/ionomycin-induced NF-kB signal in 697 B cells; inhibition, % at 4 µM; shares compounds with 697 NFkB inh; 2,000 compounds, 35% hits; 697 B-cell NF-kB luciferase, 16 h; in the data active = inhibition mostly above about 28%, no sharp cut-off; inactive = mostly below about 22%
Mdm2-MdmX conf – confirmation of human Mdm2/MdmX interaction inhibitors | shares compounds with Mdm2-MdmX inh | AID 489028 | inhibition, % at 8 µM | Mdm2-MdmX binding, luminescent assay | 10,000 compounds, 55% hits; in the data active = inhibition above about 40%
FLuc counter – counter-screen for Mdm2/MdmX inhibitors: full-length luciferase | 6,200 compounds, 77% hits | shares compounds with Mdm2-MdmX inh | SaOS-2 full-length luciferase counterscreen, luminescence | inhibition, % at 8 µM;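 active = mean inhibition at 8 µM reaching about 37%, which flags the compound as non-specific, limit read from the data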;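 note: p53-null SaOS-2 cells with luciferase driven by a doxycycline-inducible promoter; compound on cells about two nights before reading with doxycycline added after day one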
Gli-Sufu confirm – Gli-SUFU antagonism confirmation, single concentration; Sufu-KO-LIGHT cells, Gli luciferase reporter, luminescence; 2,500 compounds, 40% hits; shares compounds with Gli-Sufu block; inhibition, % at 5 µM;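 active = mean inhibition at 5 µM reaching about 45%, limit read from the data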;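 note: plate controls were DMSO-treated cells for no effect and wells lacking cells for full effect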
SufuKO cytotox – cytotoxic in Gli-SUFU antagonist counter-screen. Sufu-KO-LIGHT cells cytotoxicity, ATP luminescence. AID 651994. cytotoxicity, % at 5 µM. 2,500 compounds, 32% hits. shares compounds with Gli-Sufu block;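 active = mean cytotoxicity at 5 µM above about 25%, limit read from the data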;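 note: cells exposed to compound overnight for roughly 16 to 18 hours; plate controls were DMSO wells with cells for no effect and medium without cells for full effect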
Wnt3a cs – Wnt3a reporter inhibition counter-screen; Wnt-LIGHT cells, Wnt3a-driven luciferase reporter, luminescence; 2,500 compounds, 20% hits; inhibition, % at 6.25 µM; shares compounds with Gli-Sufu block;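 active = mean inhibition above about 25%, limit read from the data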
The depositor's hits bear a star; i = inactive; . = no result shown. Only some compounds are listed: those with a hit (about 3.8% of all), similar ones and a draw of the others.

SMILES	Jurkat NFkB inh	Gli-Sufu block	Shn3 inh set2	697 NFkB inh	Mdm2-MdmX inh	697 NFkB conf	Mdm2-MdmX conf	Gli-Sufu confirm	SufuKO cytotox	Wnt3a cs	others
COc1cc2c(cc1OC)CN(C(=O)/C=C/c1ccc([N+](=O)[O-])cc1)CC2	15.4	5.2	-7.6	3.3	31.9	.	.	.	.	.
Cc1ccc(/C=C2/SC(=S)N(CCCC(=O)Nc3ccc(O)cc3)C2=O)cc1	2.1	62.1*	12.9	87.7*	91.9*	93.3*	94.2*	67.1*	26.3*	35.3*	FLuc counter=53.8*
Cc1c(C(=O)NCc2cccc([N+](=O)[O-])c2)sc(=O)n1Cc1ccccc1F	.	.	13.4	.	.	.	.	.	.	.
COc1cc(OC)c2c(-c3cccc(-c4ccc(OC)c(F)c4)c3)cc(=O)oc2c1	.	59.9*	-8.8	-347.0	67.6*	-258.1	48.9*	58.8*	59.7*	-7.3	FLuc counter=104.3*
CCCCNc1nc(N)nc(-c2cc(Cl)ccc2O)n1	-135.3	-95.2	-79.6	-290.3	20.8	-232.6	.	.	.	.
Cc1nn(C(C)(C)C)c(C)c1/C=N/OC(=O)Nc1ccc(Cl)c(Cl)c1	11.4	87.9*	.	52.0*	31.7	69.4*	.	88.8*	-7.8	102.8*
Cc1ccc(Nc2nc(N3CCOCC3)nc(N3CCOCC3)n2)cc1C	32.0	56.5*	69.3	54.9*	41.6	46.7*	.	50.2*	41.3*	-51.3
Cc1ccc(CN2CCN(Cc3ccc(-n4cccn4)cc3)CC2CCO)cc1 (centres undefined)	4.1	26.2	20.9	1.3	6.9	.	.	.	.	.
O=C(OCCc1ccccc1)c1cc(O)c(O)c(O)c1	-48.5	15.9	25.0	i	-20.4	-233.2	.	.	.	.
CCOC(=O)c1sc(NC(=O)c2cccc(S(=O)(=O)N3CCc4ccccc43)c2)c(C#N)c1C	3.8	73.0*	30.8	-10.7	89.1*	.	30.4	78.2*	16.3	72.0*
O=C(NNS(=O)(=O)c1ccc(F)cc1F)c1csc(-c2cccnc2)n1	-3.5	0.4	-11.6	0.2	-0.1	.	.	.	.	.
CNC(=O)CSc1nc2nn(-c3ccccc3)c(=O)c-2c2n1CCCCC2	-0.6	55.7*	-38.7	35.4*	25.3	37.7*	.	23.4	6.5	-28.0
CN(Cc1ccc(Cl)c(Cl)c1)C(=O)C1CSC2(C)CCC(=O)N12 (centres undefined)	8.0	4.0	-12.3	19.7	-4.0	.	.	.	.	.
Cc1ccc(/C=C2\SC(=S)N(CCCC(=O)NNC(=O)c3ccccc3O)C2=O)cc1	30.1	60.4*	87.2*	87.5*	49.4	76.2*	.	58.9*	13.9	100.4*
CCCCOc1ccc(C(=O)NCC(=O)NC2CCN(Cc3ccccc3)CC2)cc1	-8.5	17.3	20.4	-5.2	25.7	.	.	.	.	.
CCOc1ccc(N=C(NN)c2ccc3ccccc3n2)cc1	13.3	63.8*	32.7	-251.8	-7.9	-42.7	.	73.2*	13.5	81.3*
Cc1cc(C)c(S(=O)(=O)N2CCCCC2CCNC(=O)C(=O)NC2CC2)c(C)c1 (centres undefined)	-79.6	2.4	62.5	i	91.8*	i	94.5*	.	.	.	FLuc counter=25.4
Cc1ccc(C(C)C)c(OCc2ccc(C(=O)N/N=C/c3ccc(O)c(O)c3)cc2)c1	30.8	67.2*	51.1	-276.4	53.4*	-38.2	31.1	49.4*	28.9*	92.7*
O=C(c1ccc(C(F)(F)F)cc1)N1CCC(=O)N(C(COCc2ccccc2)Cc2ccccc2)CC1 (centres undefined)	23.7	7.1	12.9	12.0	23.2	.	.	.	.	.
Fc1ccc(Oc2ncccn2)c(F)c1	2.4	3.3	-11.1	8.5	-7.1	.	.	.	.	.
COc1ccc(-c2cc(C(=O)N(C)CC(=O)Nc3ccccc3Br)c3ccccc3n2)cc1OC	19.7	10.9	1.5	44.4*	55.8*	20.9	49.3*	.	.	.	FLuc counter=80.2*
Cc1nn(C)c(C)c1CN(C)S(=O)(=O)c1ccc2ccccc2c1	47.1	74.7*	78.4	81.9*	9.3	72.3*	.	78.2*	28.1*	36.5*
CN(C)c1ccc(-c2nc3cc(N)ccc3o2)cc1	-133.7	-33.6	9.2	-296.5	-62.3	-201.9	.	.	.	.
CN(C)CCCN(C(=O)c1ccc(S(=O)(=O)N2CCc3ccccc32)cc1)c1nc2ccc(F)cc2s1	-2.0	19.5	-5.7	8.5	34.2	.	.	.	.	.
CCOC(=O)Cc1ccc(NC(=O)c2ccc(C(C)(C)C)cc2)cc1	46.8	60.1*	76.9	89.7*	49.0	64.0*	.	67.9*	22.2	100.9*
SMILES	Jurkat NFkB inh	Gli-Sufu block	Shn3 inh set2	697 NFkB inh	Mdm2-MdmX inh	697 NFkB conf	Mdm2-MdmX conf	Gli-Sufu confirm	SufuKO cytotox	Wnt3a cs	others
Cc1cc(C(F)(F)F)c(C#N)c(SCC(=O)Nc2nc3ccccc3s2)n1	-76.8	15.9	9.5	i	65.9*	-297.5	82.1*	.	.	.	FLuc counter=142.3*
C#CCn1c(S(=O)(=O)Cc2ccc(C)cc2)nc(-c2ccccc2)c1-c1ccccc1	-113.7	38.9	25.5	i	94.6*	i	81.3*	.	.	.	FLuc counter=54.6*
CC(=O)c1cn(CCOc2cc(C)ccc2C)c2ccccc12	48.5	68.4*	89.9*	65.4*	19.3	83.2*	.	63.5*	21.1	46.3*
O=S(=O)(c1ccc2c(c1)C(=NO)c1cc(S(=O)(=O)N3CCCCC3)ccc1-2)N1CCCCC1	25.4	95.0*	97.7*	103.8*	94.9*	-32.8	99.2*	93.3*	71.1*	104.4*	FLuc counter=1.6
CCOc1ccc(-c2c[n+]3c(n2-c2ccccc2)CCCCC3)cc1	46.9	87.8*	90.5*	59.8*	29.8	53.8*	.	87.8*	39.3*	20.5
CCCCCCN1C[C@@H](n2cc(C3CC3)nn2)[C@H](O)C[C@@H]1c1ccc(Cl)cc1	.	.	7.3	.	.	.	.	.	.	.
COc1ccc(CCNC(=O)Cc2cccc(C(F)(F)F)c2)cc1OC	-2.4	-9.3	-7.9	-1.5	-10.5	.	.	.	.	.
COc1ccc(N2CCN(C3CCCN(Cc4cccc(C(C)=O)c4)C3)CC2)cc1 (centres undefined)	2.3	20.3	7.6	-6.1	17.4	.	.	.	.	.
COc1ccc(Nc2ccc(N3C(=O)CC(C)C3=O)cc2[N+](=O)[O-])cc1OC (centres undefined)	8.5	2.1	-4.2	27.0	-27.8	.	.	.	.	.
CCN(CC(=O)Nc1c(F)cccc1F)C(=O)c1cc(S(=O)(=O)N(CC)CC)ccc1N1CCCCC1	5.2	52.2	10.6	66.5*	-4.1	48.7*	.	42.3	6.5	18.9
CC(=O)c1ccc(N2C(=NC(=O)CCC3CCCC3)SC3CS(=O)(=O)CC32)cc1 (centres undefined)	10.3	7.9	-8.3	-5.1	-12.5	.	.	.	.	.
COc1ccc(-c2nsc3c(N4CCCCC4C)ncnc23)cc1 (centres undefined)	41.8	80.9*	82.3	15.9	83.6*	.	90.7*	91.3*	47.2*	105.3*	FLuc counter=24.8
COC(=O)c1ccc(-c2nc3cc(Cl)c(N)cc3s2)cc1	-138.1	-67.3	34.4	-258.1	-19.3	-83.0	.	.	.	.

High-throughput results deposited in PubChem by several laboratories.
